PrP UTR inh: inhibition of PrP 5' UTR reporter expression | cell-based PrP 5' UTR mRNA reporter, plate reader | inhibition, % (concentration not given with the values) | 340,000 compounds, 0.35% hits; in the data active = inhibition above about 52%
PrPC TRFRET: cell surface PrPC inhibition, primary TR-FRET screen. TR-FRET read-out. inhibition, % at 13.8 µM. P04156. 370,000 compounds, 0.43% hits; in the data active = inhibition above about 24%
CCHF vOTU inh: blocks the CCHF virus ovarian tumor domain protease. 370,000 compounds, 0.55% hits. CCHFV vOTU protease, Pep-AMC fluorescence. inhibition, % at 11.5 µM. AID 651958; in the data active = inhibition above about 30%
BJeLR viability: kills HRASV12-expressing BJeLR cells; 300,000 compounds, 0.17% hits; AID 1554; inhibition, % (test concentration not listed); BJeLR (HRASV12) viability, CellTiter-Glo ATP luminescence, 48 h; in the data active = inhibition above about 50%
PfHsp40 rescue: compounds rescuing yeast from Plasmodium falciparum HSP40 toxicity; 340,000 compounds, 0.68% hits; S. cerevisiae expressing PfHsp40, growth rescue, ATP luminescence; growth rescue, % at 12.5 µM; AID 504582; in the data active = growth rescue above about 28%, passing the limit was not always enough;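 also: yeast W303a lacking pdr1 and pdr3 grown in galactose medium; growth measured after three days at 30 °C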
Y pestis TopoI: blocks Yersinia pestis topoisomerase I activity. Y. pestis Topo-I cleavage product accumulation, plate reader. activity, % at 10 µM. 360,000 compounds, 0.064% hits. AID 504884; in the data active = activity above about 50%, passing the limit was not always enough
Numbers stand for hits. Compounds with a hit are over-represented: about 2% of the library has one in this group of screens.

Results for Cc1nnc(SCC(=O)Nc2cc(C(C)(C)C)nn2-c2ccccc2)s1 ?
PrP UTR inh: inactive; PrPC TRFRET: inactive; CCHF vOTU inh: inactive; BJeLR viability: inactive; PfHsp40 rescue: inactive; Y pestis TopoI: inactive

How did COC(=O)[C@]12C[C@H](CC(=O)NCCCCc3ccccc3)C(=O)N(CCC3=CCCCC3)C1=C[C@H](C1CCCC1)O[C@@H]2C do in these assays?
PrPC TRFRET: inactive; CCHF vOTU inh: inactive

What do the screens show for `COC(=O)C1=C(C(=O)OC)[C@@]2([C@H](Cc3ccc(C)cc3)Nc3ccccc3)C=C[C@@H]1O2`?
PrPC TRFRET: inactive

Results for CN(CCOC(=O)c1cc2ccccc2o1)C1CN(Cc2cn(Cc3ccc([N+](=O)[O-])cc3)nn2)S(=O)(=O)C1 (stereo not drawn) ?
PrPC TRFRET: inactive; CCHF vOTU inh: inactive

Results for O=[N+]([O-])c1cccc(-c2nc(-c3cccs3)c(-c3cccs3)[nH]2)c1 ?
PrP UTR inh: inactive; PrPC TRFRET: inactive; CCHF vOTU inh: inactive; BJeLR viability: inactive; PfHsp40 rescue: inactive; Y pestis TopoI: inactive

What do the screens show for `CCCN=C(C)c1c(-c2ccccc2)[nH]n(-c2nc3ccccc3s2)c1=O`?
PrP UTR inh: inactive; PrPC TRFRET: inactive; CCHF vOTU inh: inactive; BJeLR viability: inactive; PfHsp40 rescue: inactive; Y pestis TopoI: inactive

How did COc1ccc(-[n+]2c(-c3ccccc3)cc(-c3ccc(C)cc3)cc2-c2ccccc2)cc1 do in these assays?
PrP UTR inh: inactive; PrPC TRFRET: 29; CCHF vOTU inh: inactive; BJeLR viability: 72; PfHsp40 rescue: inactive; Y pestis TopoI: inactive

How did Oc1ccc(/C=N/N(Cc2ccccc2)c2ccccc2)c(O)c1O do in these assays?
PrP UTR inh: inactive; PrPC TRFRET: inactive; CCHF vOTU inh: inactive; BJeLR viability: inactive; PfHsp40 rescue: 42; Y pestis TopoI: inactive

Results for COc1ccc(C(=O)CCC(=O)NCCc2ccccc2F)cc1 ?
PrP UTR inh: inactive; PrPC TRFRET: inactive; CCHF vOTU inh: inactive; BJeLR viability: inactive; PfHsp40 rescue: inactive; Y pestis TopoI: inactive

What do the screens show for `CC1CCC2C(C)C(=O)OC3OC4(C)CCC1C32OO4` (stereo not drawn)?
PrP UTR inh: inactive; PrPC TRFRET: inactive; CCHF vOTU inh: inactive; BJeLR viability: inactive; PfHsp40 rescue: 137; Y pestis TopoI: inactive

Results for Cc1ccc(S(=O)(=O)NC(C)CCc2ccccc2)cc1 (stereo not drawn) ?
PrP UTR inh: inactive; PrPC TRFRET: inactive; CCHF vOTU inh: 31.3; BJeLR viability: inactive; PfHsp40 rescue: inactive; Y pestis TopoI: inactive

How did CCOC(=O)N1CCN(C(=O)C[C@@H]2C[C@]3(C(=O)OCC)CCC4=C3N(CCC4)C2=O)CC1 do in these assays?
PrPC TRFRET: inactive; CCHF vOTU inh: inactive

Results for CCOC(=O)CSc1nc2c(c(=O)n1-c1ccc(OCC)cc1)SCC2 ?
PrP UTR inh: inactive; PrPC TRFRET: inactive; CCHF vOTU inh: inactive; BJeLR viability: inactive; PfHsp40 rescue: 40.4; Y pestis TopoI: inactive

How did O=[N+]([O-])c1ccc(C=NNc2ccccc2)cc1 do in these assays?
PrP UTR inh: inactive; PrPC TRFRET: inactive; CCHF vOTU inh: inactive; PfHsp40 rescue: 30; Y pestis TopoI: inactive

How did CC(OC(=O)c1cc2sccc2n1C)C(=O)NCC1CCCO1 (stereo not drawn) do in these assays?
PrP UTR inh: inactive; PrPC TRFRET: inactive; CCHF vOTU inh: inactive; BJeLR viability: inactive; PfHsp40 rescue: 105.6; Y pestis TopoI: inactive

Results for CCCC[C@H]1C2CC(OC(=O)Nc3ccc(Cl)cc3)C(C2)[C@H]2CCCCN21 (stereo partly drawn) ?
PrPC TRFRET: inactive; CCHF vOTU inh: inactive

Results for CCN(CC)C(=O)[C@H]1C[C@@H]2[C@H](C[C@@H](c3ccccc3)[C@H]1C)N(c1ccc(F)cc1)C(=O)N2C/C=C(\C)CCC=C(C)C ?
PrPC TRFRET: inactive; CCHF vOTU inh: inactive

How did Cc1[nH]n(-c2ccccc2)c(=O)c1/C=N/NC(=O)c1ccc(O)cc1O do in these assays?
PrP UTR inh: inactive; BJeLR viability: inactive; PfHsp40 rescue: 52; Y pestis TopoI: inactive

How did O=C1c2[nH]nc(-c3ccccc3)c2C(c2cccc(C(F)(F)F)c2)N1c1ccccc1 (stereo not drawn) do in these assays?
PrPC TRFRET: inactive; CCHF vOTU inh: inactive

Results for CC(=O)Oc1c(I)cc(I)cc1C(=O)Nc1ccc(Cl)cc1 ?
PrP UTR inh: inactive; PrPC TRFRET: inactive; CCHF vOTU inh: inactive; BJeLR viability: inactive; PfHsp40 rescue: 217; Y pestis TopoI: inactive

Results for O=[N+]([O-])c1ccc(-c2nc(-c3cccs3)c(-c3cccs3)[nH]2)cc1 ?
PrP UTR inh: inactive; PrPC TRFRET: inactive; CCHF vOTU inh: inactive; BJeLR viability: inactive; PfHsp40 rescue: 438; Y pestis TopoI: inactive

How did N#C/C(=C\c1ccc(O)cc1)c1nc2ccccc2o1 do in these assays?
PrP UTR inh: inactive; PrPC TRFRET: inactive; CCHF vOTU inh: inactive; BJeLR viability: inactive; PfHsp40 rescue: inactive; Y pestis TopoI: inactive

What do the screens show for `CC1CCC2[C@@H](C)C(=O)OC3O[C@]4(C)CCC1C32OO4` (stereo partly drawn)?
PrP UTR inh: inactive; PrPC TRFRET: inactive; CCHF vOTU inh: inactive; BJeLR viability: inactive; PfHsp40 rescue: 110; Y pestis TopoI: inactive

Results for COC(=O)Cc1[nH]n(-c2ccccc2)c(=O)c1C(C)=Nc1ccccc1 ?
PrP UTR inh: inactive; PrPC TRFRET: inactive; CCHF vOTU inh: inactive; BJeLR viability: inactive; PfHsp40 rescue: inactive; Y pestis TopoI: inactive

What do the screens show for `CCCCN1CCS(=O)(=O)N(Cc2cn(Cc3ccc(C)cc3)nn2)C(C(=O)OC)C1` (stereo not drawn)?
PrPC TRFRET: inactive; CCHF vOTU inh: inactive

How did CC(C)COc1ccc(C2NC(=O)NC2=O)cc1 (stereo not drawn) do in these assays?
PrP UTR inh: inactive; PrPC TRFRET: inactive; CCHF vOTU inh: inactive; BJeLR viability: inactive; PfHsp40 rescue: inactive; Y pestis TopoI: inactive

How did C/C(=N\Nc1ccc([N+](=O)[O-])cc1)c1ccco1 do in these assays?
PrP UTR inh: inactive; PrPC TRFRET: inactive; CCHF vOTU inh: inactive; BJeLR viability: inactive; PfHsp40 rescue: 64; Y pestis TopoI: inactive

How did CCCCC[n+]1ccn(C2=C([O-])c3ccccc3C(=O)/C2=N\S(=O)(=O)c2ccccc2)c1 do in these assays?
PrP UTR inh: inactive; PrPC TRFRET: inactive; CCHF vOTU inh: inactive; BJeLR viability: inactive; PfHsp40 rescue: inactive; Y pestis TopoI: inactive

Results for COc1ccc(NC(=O)CC2Sc3ncnn3C2=O)cc1 (stereo not drawn) ?
PrP UTR inh: inactive; PrPC TRFRET: inactive; CCHF vOTU inh: inactive; BJeLR viability: inactive; PfHsp40 rescue: inactive; Y pestis TopoI: inactive

Results for CC(=O)[C@]1(O)Cc2c(O)c3c(c(O)c2[C@@H](O[C@H]2C[C@H](N)[C@H](O)[C@H](C)O2)C1)C(=O)c1ccccc1C3=O ?
BJeLR viability: 82

What do the screens show for `C/C(CC(=O)Nc1ccccn1)=N\NC(=O)c1ccccc1O`?
PrP UTR inh: inactive; PrPC TRFRET: inactive; CCHF vOTU inh: inactive; BJeLR viability: inactive; PfHsp40 rescue: 234.2; Y pestis TopoI: inactive

Results for COc1ccc(C=C2C=C(C(C)(C)C)C(=O)C(C(C)(C)C)=C2)cc1OC ?
PrP UTR inh: inactive; PrPC TRFRET: inactive; CCHF vOTU inh: inactive; BJeLR viability: 80; PfHsp40 rescue: inactive; Y pestis TopoI: inactive

What do the screens show for `CCC(=O)Nc1ccc(C(=O)Cn2ncc(Cl)c(Cl)c2=O)cc1`?
PrP UTR inh: inactive; PrPC TRFRET: inactive; CCHF vOTU inh: inactive; BJeLR viability: inactive; PfHsp40 rescue: inactive; Y pestis TopoI: inactive

How did CCOC(=O)NC1Cc2ccccc2C1Sc1ccccn1 (stereo not drawn) do in these assays?
PrP UTR inh: inactive; PrPC TRFRET: inactive; CCHF vOTU inh: inactive; BJeLR viability: inactive; PfHsp40 rescue: 54; Y pestis TopoI: inactive

How did CC(=O)c1cccc(NC(=O)C2Cc3c(-c4cccc(C(C)=O)c4)ccnc3O2)c1 (stereo not drawn) do in these assays?
PrPC TRFRET: inactive; CCHF vOTU inh: inactive; Y pestis TopoI: inactive

Results for Cc1cccc(N2CCN(C(=O)c3ccncc3)CC2)c1C ?
PrP UTR inh: inactive; PrPC TRFRET: inactive; CCHF vOTU inh: inactive; BJeLR viability: inactive; PfHsp40 rescue: inactive; Y pestis TopoI: inactive
